# Compound activity as filed in PubChem.
# Hits are enriched below; roughly 2.1% of the tested compounds scored in any of these assays.
# COUP-TFII inh: NR2F2 transcriptional activity inhibitors, primary screen, cell-based, luciferase reporter, HEK293T, luminescence; hit rate 0.7% among 370,000; COUP transcription factor 2 (Homo sapiens), P24468; HEK293T NGFI-A luciferase reporter; inhibition, % at 8.6 µM;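 active = inhibition above a per-plate cutoff, mean inhibition of test wells between control levels plus 3 SD, cut at about 38% in these data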;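 also: cells cotransfected with COUP-TFII expression vector driving the NGFI-A reporter; 0% = median of COUP-TF2 test wells and 100% = reporter-only cells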
# Target sequence (P24468 whole entry, looked up): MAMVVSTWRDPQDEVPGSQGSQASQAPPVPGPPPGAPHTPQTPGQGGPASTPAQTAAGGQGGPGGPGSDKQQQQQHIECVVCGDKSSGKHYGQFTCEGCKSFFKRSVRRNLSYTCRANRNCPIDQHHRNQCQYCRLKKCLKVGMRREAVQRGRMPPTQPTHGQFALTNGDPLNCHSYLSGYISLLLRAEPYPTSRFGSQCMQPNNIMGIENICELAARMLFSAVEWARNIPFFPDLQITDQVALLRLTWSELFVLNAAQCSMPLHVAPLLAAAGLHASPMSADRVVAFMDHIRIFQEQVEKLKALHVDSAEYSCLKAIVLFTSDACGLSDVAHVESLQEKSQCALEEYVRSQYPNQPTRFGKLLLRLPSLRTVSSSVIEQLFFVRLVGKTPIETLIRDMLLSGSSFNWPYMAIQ
# GalR3 antagonist: GalR3 antagonists in HEK293 cells, primary screen, cell-based, fluorescence readout. Galanin receptor type 3 (Homo sapiens), O60755. HEK293 GalR3-CNG cAMP membrane potential fluorescence; galR3 body fused to GalR1 C-terminus. inhibition, % at 3 µM. hit rate 0.44% among 360,000. AID 651719, 2012;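 active = inhibition above the screen-wide average plus 3 SD, cut at about 13% in these data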;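 also: forskolin and galanin both at EC90 stimulate the cells; cAMP rise reported by CNG channel membrane potential dye signal; 0% = forskolin plus galanin with DMSO and 100% = forskolin alone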
# Env fusion inh: inhibitors of HIV-1 Env-driven cell-cell fusion, primary screen, HeLa-JRFL effector, CEM21 target cells, luciferase; inhibition, % at 12.3 µM; hit rate 1.1% among 360,000; AID 651610, 2012;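 active = mean replicate inhibition score of at least 50 and every replicate individually at or above 50; inconclusive = only one of the two criteria met; inactive = mean below 50 and not all replicates reaching 50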;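 also: 0% = plate neutral controls and 100% = maraviroc near 300 nM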
# Gli-Sufu antag: Gli-Sufu pathway antagonists, primary screen, luciferase luminescence, Sufu-KO-LIGHT cells, uHTS. Sufu-KO-LIGHT fibroblasts, Gli luciferase reporter luminescence. inhibition, % at 5 µM. hit rate 0.74% among 340,000. AID 588413, 2011;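 active = inhibition above about 55%, limit read from the data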;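 also: 0% = DMSO-treated cells and 100% = wells with medium but no cells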
# aDG glyco up: activators of alpha-DG glycosylation, primary screen, uHTS, Pro5-aDG cells, AlphaScreen; alpha-DG glycosylation AlphaScreen (IIH6); 0% Pro5, 100% B10-LARGE cell signal; activation, % at 10 µM; hit rate 0.22% among 360,000;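 active = activation of at least 8% versus controls, or a plate z-score of at least 8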;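 also: Pro5 are CHO cells carrying HIG-tagged alpha-DG that lacks glycosylation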
# Gli-Sufu confirm: Gli-SUFU pathway antagonists, confirmation, single concentration, luciferase luminescence, Sufu-KO-LIGHT cells; shares compounds with Gli-Sufu antag; Gli luciferase reporter; inhibition, % at 5 µM; hit rate 40% among 2,500; AID 602428, 2012;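 active = mean inhibition at 5 µM reaching about 45%, limit read from the data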;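 also: plate controls were DMSO-treated cells for no effect and wells lacking cells for full effect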
# SufuKO cytotox: cytotoxicity in Sufu-KO-LIGHT cells, confirmation, cytotoxicity control for Gli-SUFU antagonist project, cell-based, ATP luminescence, single concentration; shares compounds with Gli-Sufu antag; cytotoxicity, % at 5 µM; hit rate 32% among 2,500; AID 651994, 2013;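 active = mean cytotoxicity at 5 µM above about 25%, limit read from the data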;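 also: cells exposed to compound overnight for roughly 16 to 18 hours; plate controls were DMSO wells with cells for no effect and medium without cells for full effect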
# Wnt3a cs: Wnt3a reporter signal inhibition, confirmation, counter-screen for Gli-SUFU antagonist project, Wnt-LIGHT cells, luminescence, single concentration. shares compounds with Gli-Sufu antag. Wnt3a-driven luciferase reporter. inhibition, % at 6.25 µM. hit rate 20% among 2,500. AID 651995, 2013;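 active = mean inhibition above about 25%, limit read from the data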
# aDG conf: alpha-DG glycosylation enhancers, retest, confirmation, single concentration, Pro5-aDG cells; AID 651671, 2012; IIH6 AlphaLISA; scaled to LARGE-overexpressing B10 cells as 100%; shares compounds with aDG glyco up; hit rate 17% among 600; activation, % at 10 µM (by protocol);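 active = activation of at least 7% in one or more replicates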;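 also: cells exposed to compound for two days before detection; 0% = DMSO-treated Pro5 cells and 100% = DMSO-treated B10-LARGE cells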
# GalR3 conf: GalR3 antagonist hit confirmation, cell-based, fluorescence, triplicate; shares compounds with GalR3 antagonist; inhibition, % at 3 µM; HEK293 GalR3 CNG cAMP biosensor, membrane potential fluorescence; galR3 fused to GalR1 carboxy tail; challenged with forskolin and galanin at EC90; AID 652245, 2013; hit rate 59% among 1,600;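 active = inhibition above the primary screen's cutoff, the mean inhibition of all screened compounds plus 3 SD, cut at about 13% in these data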;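 also: 0% = forskolin plus galanin and 100% = forskolin alone with DMSO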
# CNG parental: nonspecific cAMP agonists in parental HEK-CNG cells, counter-screen for GalR3 antagonist project, cell-based, fluorescence, high throughput; shares compounds with GalR3 antagonist; HEK293-CNG parental cells, cAMP membrane potential fluorescence; normalised: DMSO wells 0%, forskolin wells 100%; activation, % at 3 µM; hit rate 10% among 1,600; in the data active = activation above about 1.3%
# Gal4-VP16 ctr: Gal4-VP16 luciferase reporter inhibitors, counter-screen for COUP-TFII antagonist project, cell-based, luminescence, HEK293; inhibition, % at 8.5 µM; AID 687007, 2013; shares compounds with COUP-TFII inh; hit rate 25% among 2,500; in the data active = inhibition above about 13%
# NR2F2 inh conf: NR2F2 transcriptional activity inhibitors, confirmation, cell-based, luciferase reporter, HEK293, triplicate | HEK293 NGFI-A luciferase reporter, luminescence | inhibition, % at 8.5 µM | shares compounds with COUP-TFII inh | hit rate 45% among 2,500;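 active = mean inhibition over three repeats above a set limit taken from the earlier primary screen, cut at about 38% in these data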;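 also: 100% = cells given the luciferase reporter alone without the COUP-TF2 vector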
# * = called active by the depositor; ? = inconclusive; / = not tested or not shown; ! = not active in a repeat; [ ] = another dose, or the depositor's remark.
SMILES,COUP-TFII inh,GalR3 antagonist,Env fusion inh,Gli-Sufu antag,aDG glyco up,Gli-Sufu confirm,SufuKO cytotox,Wnt3a cs,GalR3 conf,CNG parental,others
CCn1c(SCC(=O)NCc2ccccc2)nc2ccccc2c1=O,-3.0,-1.5,/,3.5,0.0,/,/,/,/,/,
Cc1ccc(S(=O)(=O)N2C[C@H]3C(=O)C[C@@H]4C(=O)N(c5ccccc5)C(=O)[C@@H]4[C@@H]3C[C@@H]2c2ccccc2)cc1,-2.3,-6.0,-98.3,/,0.1,/,/,/,/,/,
CN(Cc1ccccc1)C(=O)c1ccc(NC(=O)Cc2ccc(NC(=O)C3CCN(C(=O)CCc4ccccc4)CC3)cc2)cc1,7.1,-5.7,22.1,16.1,0.1,/,/,/,/,/,
CCN(CC)S(=O)(=O)c1ccc(Oc2ccc(S(=O)(=O)N(CC)CC)cc2)cc1,38.3*,-1.8,61.9*,80.2*,1.7,85.4*,45.4*,29.5*,/,/,Gal4-VP16 ctr=3.3;NR2F2 inh conf=8.6
Cc1cc(C)c(CN2CCN(C(=O)Cn3cnc4c(NCc5ccccc5)ncnc43)CC2)c(C)c1,80.2*,104.9*,87.2*,59.9*,0.8,66.8*,41.6*,39.2*,105.6*,-0.6,Gal4-VP16 ctr=9.3;NR2F2 inh conf=70.1*
O=c1cc(CSc2nnc(-c3cccs3)n2Cc2ccccc2)nc2sc3ccccc3n12,61.8*,73.6*,54.1,62.5*,1.1,57.3*,33.4*,37.3*,107.5*,0.2,Gal4-VP16 ctr=-8.0;NR2F2 inh conf=15.4
c1ccc(CCc2nc(-c3ccc(-n4cccc4)cc3)no2)cc1,2.2,2.7,6.8,-10.8,-0.1,/,/,/,/,/,
COc1ccccc1-n1c(-c2ccccc2)c[n+]2c1CCc1ccccc1-2,70.6*,52.8*,41.3,80.7*,0.1,87.4*,24.5,31.9*,67.9*!,1.6*,Gal4-VP16 ctr=18.5*!;NR2F2 inh conf=63.2*
CC(=O)c1c(C)[nH]c(C(=O)OCCCCN2C(=O)c3ccccc3C2=O)c1C,52.9*,19.6*,97.8*,68.2*,6.9*,66.0*,32.1*,15.7,59.6*,-0.4,aDG conf=2.3;Gal4-VP16 ctr=-0.3;NR2F2 inh conf=60.5*
Cc1nn(C)cc1CNC(=O)COc1ccc(Cl)cc1Cl,9.5,-0.4,22.0,0.4,14.7*,/,/,/,/,/,aDG conf=-0.3
CC1CN(CCOc2cccc(Oc3ccccc3)c2)CC(C)O1 (configuration not stated),13.0,-12.2,21.1,52.1,0.3,14.5,14.0,-8.7,/,/,
CCc1ccc([C@@H]2CC(=O)[C@@H]3CN(S(=O)(=O)c4ccc(Cl)cc4)[C@H](c4ccc(C)cc4)C[C@@H]3N2S(=O)(=O)c2ccc(C)cc2)cc1,-7.4,-5.0,/,/,-0.1,/,/,/,/,/,
COc1ccc(NC(=O)N(C)C[C@H]2Oc3ccc(NC(=O)Nc4ccccc4)cc3CC(=O)N([C@@H](C)CO)C[C@@H]2C)cc1,/,/,3.1[16.7 µM],/,/,/,/,/,/,/,
